# Measured values: article PMC4336329 (PLoS ONE, 2015)
# Hit rate of the full screen: of about 310,000 compounds, about 14,000 (4.5%) showed an effect of 50% or more. Effects have a minus sign here. For the sample, strong results were picked, then their nearest neighbours and some compounds at random.
# Target: human ether-à-go-go-related gene (hERG) potassium channel (human, UniProt Q12809)
# Assay: primary screen, population patch clamp on CHO cells stably expressing hERG; higher = less effect of the substance
# 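Note: peak tail current of the secondary pulse compared with the same well before compound.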
# human ether-à-go-go-related gene (hERG) potassium channel, sequence (Q12809 whole entry, looked up): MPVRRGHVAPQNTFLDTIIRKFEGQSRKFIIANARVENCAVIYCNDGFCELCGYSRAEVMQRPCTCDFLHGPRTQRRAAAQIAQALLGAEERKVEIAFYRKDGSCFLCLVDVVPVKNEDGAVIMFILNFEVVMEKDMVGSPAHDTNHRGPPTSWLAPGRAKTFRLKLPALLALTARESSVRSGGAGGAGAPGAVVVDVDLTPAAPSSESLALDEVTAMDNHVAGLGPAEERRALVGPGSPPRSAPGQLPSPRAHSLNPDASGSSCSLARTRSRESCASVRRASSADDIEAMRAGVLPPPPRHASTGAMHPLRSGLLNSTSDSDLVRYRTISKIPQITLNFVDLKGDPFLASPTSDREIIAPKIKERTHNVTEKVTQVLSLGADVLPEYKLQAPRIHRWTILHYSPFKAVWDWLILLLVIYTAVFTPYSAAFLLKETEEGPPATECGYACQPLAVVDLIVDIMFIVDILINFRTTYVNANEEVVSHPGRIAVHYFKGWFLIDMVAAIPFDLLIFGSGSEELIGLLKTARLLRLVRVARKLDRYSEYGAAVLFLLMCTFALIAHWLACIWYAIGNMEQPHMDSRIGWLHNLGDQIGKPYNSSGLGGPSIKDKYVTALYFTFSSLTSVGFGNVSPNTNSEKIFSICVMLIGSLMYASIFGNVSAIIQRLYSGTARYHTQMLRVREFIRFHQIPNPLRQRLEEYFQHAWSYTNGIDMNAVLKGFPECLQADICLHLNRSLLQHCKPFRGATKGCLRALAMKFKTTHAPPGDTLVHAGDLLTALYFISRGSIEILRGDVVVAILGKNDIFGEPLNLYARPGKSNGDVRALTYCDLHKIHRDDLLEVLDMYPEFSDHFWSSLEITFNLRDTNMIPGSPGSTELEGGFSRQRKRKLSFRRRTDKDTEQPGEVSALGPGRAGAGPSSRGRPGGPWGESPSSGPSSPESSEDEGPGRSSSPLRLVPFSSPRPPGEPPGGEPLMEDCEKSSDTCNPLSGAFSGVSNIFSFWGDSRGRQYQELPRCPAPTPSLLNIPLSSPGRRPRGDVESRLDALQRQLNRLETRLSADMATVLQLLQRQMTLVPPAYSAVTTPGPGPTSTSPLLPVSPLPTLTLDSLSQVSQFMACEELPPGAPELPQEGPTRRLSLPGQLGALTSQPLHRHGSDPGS
row,SMILES,"hERG current change (%, negative = inhibition) at 10uM [%]"
1,COc1ccccc1-n1cc(CN2CCN(C3CCCC3)C(CCO)C2)cn1 (centres unmarked),-15.3
2,CN(C(=O)COC(=O)c1cn(C)c2ccccc12)C1CCCCC1,6.55
3,CCOC(=O)Cn1c(CN2CCN(C(=O)c3ccco3)CC2)nc2c1c(=O)n(C)c(=O)n2C,-13.3
4,O=C(O)C(=O)O.OC(CNC1CCCCCCC1)c1ccccc1 (centres unmarked),2.95
5,Cc1ccccc1Cn1cc(NC(=O)CCCn2nc([N+](=O)[O-])cc2C)cn1,-7.52
6,Cl.O=C(O)c1ccc(CNCc2ccccc2F)cc1,5.98
7,CCC(COC)NCc1cn(-c2ccc(OC)cc2)nc1-c1cccc(F)c1 (centres unmarked),-70.3
8,CCN1CCc2nc(NC(=O)c3cc(F)c(F)cc3Cl)sc2C1,-34.2
9,COc1cccc(-n2c(C)nn(CCOc3ccccc3)c2=O)c1,8.58
10,CCC1(c2ccccc2)NC(=O)N(CC(=O)Nc2cc(Cl)ccc2N2CCOCC2)C1=O (centres unmarked),-11.2
11,Cc1ccc(Nc2c(-c3ccc(C)o3)nc3cnccn23)cc1,4.98
12,Cc1ccc(-n2cc(CN3CCN(c4ccccn4)CC3)c(-c3ccc(F)cc3)n2)cc1,11.2
13,CC(C)(C)c1ccc(C(=O)C2CCCN(C(=O)C3CCOCC3)C2)cc1 (centres unmarked),-7.14
14,CCC1(C)Cc2c(sc3nnn(CC(=O)Nc4ccccc4C)c(=O)c23)CO1 (centres unmarked),-58.4
15,CC(/C=N/NC(=O)Cn1cnc2c1c(=O)n(C)c(=O)n2C)=C\c1ccco1,-10.2
16,O=C(CCC(=O)Nc1ccc(F)cc1)N/N=C/c1ccc(F)cc1,13.1
17,O=C(Cn1c(=O)oc2ccccc21)N1CCCC1,14.4
18,CN(C)C(/C=C/Nc1ccc(F)cc1)=C(C#N)C#N,-8.47
19,O=C(CN1CCCC1c1cccs1)Nc1cccc(S(=O)(=O)N2CCCC2)c1 (centres unmarked),-0.843
20,Cc1ccc2nc3nc(NCC4CCCO4)c(C(=O)NC4CCCCC4)cc3c(=O)n2c1 (centres unmarked),-78.1
21,O=C(NCC1CCN(C(=O)c2ccc([N+](=O)[O-])cc2)CC1)c1ccc([N+](=O)[O-])cc1,-71.3
22,Cc1occc1C(=O)N1CCN(c2ccccc2)CC1,-8.67
23,O=C(NCCC(NS(=O)(=O)OCC(Cl)(Cl)Cl)c1ccccc1)C(F)(F)F (centres unmarked),-16.4
24,O=C(NCCCCc1ccccc1)C12CN(Cc3ccccc3)CC1C(c1ccc([N+](=O)[O-])cc1)=NO2 (centres unmarked),5.9
25,CCOC(=O)c1sc(NC(=O)c2ccco2)nc1C,13.3
26,Nc1c(C(=O)NCc2ccccc2)c2nc3ccccc3nc2n1-c1ccc2c(c1)OCO2,5.58
27,Oc1ccc(N=Nc2n[nH]c(-c3ccccc3)n2)cc1,9.94

row,SMILES,"hERG current change (%, negative = inhibition) at 10uM [%]"
1,COc1nc(NCCN2CCOCC2)nc(Nc2ccc([N+](=O)[O-])cc2)n1,-50.7
2,COc1cccc(-n2cc(C(=O)NCCCOC(C)C)c3ccccc3c2=O)c1,-6.95
3,Cc1cc(Br)ccc1NC(=S)N1CCOCC1,12.5
4,Cc1ccccc1S(=O)(=O)Cc1ccc(C(=O)NC2CCCCC2)o1,-1.84
5,COc1ccc(OCc2n[nH]c(=S)n2-c2ccc(C)cc2)cc1,0.659
6,Cc1cc(C(C)(C)C)cc(C)c1Cn1c2[n+](c3ccc(C(F)(F)F)cc31)CCCCC2.[Cl-],-55.4
7,Cc1ccc2c(c1)C1CN(C)CCC1N2Sc1ccccc1[N+](=O)[O-] (centres unmarked),-62.8
8,COc1ccc(N(C(C)C(=O)N/N=C/c2ccc(OC)c(OC)c2)S(C)(=O)=O)cc1 (centres unmarked),5.24
9,COc1ccc(CN2CCOCCOCCOCCOCC2)cc1,-36
10,O=C(c1ccccc1)N(Cc1ccc(F)cc1)Cc1nc2ccccc2c(=O)[nH]1,-35
11,CCOc1ccccc1CNS(=O)(=O)c1cc(-c2cc(C)no2)ccc1C,-19
12,O=C(CSc1nnc(Cc2cccs2)n1Cc1ccco1)Nc1ccc(Cl)cc1Cl,-57.1
13,CC(=O)C(Cc1ccccc1)NC(=O)CN1CCN(Cc2ccccc2)CC1 (centres unmarked),-5.57
14,CC(C)CCN1C(Nc2ccccc2)=NC[C@@H]1CC(C)C,-33.4
15,CCCn1c(-c2cccc(F)c2)nc2c1c(=O)[nH]c(=O)n2Cc1ccccc1,17.5
16,O=C(O)c1ccc(-n2cncn2)c([N+](=O)[O-])c1,11.6
17,CCOc1ccccc1OCC(=O)NCCc1ccc(S(N)(=O)=O)cc1,10.9
18,CCCCn1c(SCn2nnc3ccccc3c2=O)nc2cc(S(N)(=O)=O)ccc21,-34.5
19,CCCS(=O)(=O)N1CCN(Cc2ccncc2)CC1.O=C(O)C(=O)O,10.8
20,Cc1ccc(N(CC(O)CN2CCOCC2)S(=O)(=O)c2ccc([N+](=O)[O-])cc2)cc1 (centres unmarked),-65.2
21,CCN1C(=O)[C@H]2[C@@H](c3ccc(OC)cc3)N3C(=O)CN(CCOC)C(=O)[C@@]3(C)[C@H]2C1=O,-2.75
22,O=C(Nc1ccc(-c2nnn(CC(=O)N3CCN(C(=O)c4ccco4)CC3)n2)cc1)c1ccc(F)cc1,3.09
23,COc1ccccc1N1CC(C(=O)Nc2nnc(SCC(=O)NC(C)C)s2)CC1=O (centres unmarked),20.1
24,CN1CCN(c2nc3c(c(=O)n(C)c(=O)n3C)n2Cc2cccc3ccccc23)CC1,-5.1
25,O=c1c2ccccc2nc(/C=C/c2ccccn2)n1-c1ccccc1,10.9
26,O=C(NNC(=O)C12CC3CC(CC(Cl)(C3)C1)C2)c1csc(N2CCOCC2)n1,-1.63
